Cardiac RTF inh = cardiac RTF calcium sensitivity inhibitors, primary screen, biochemical, IANBD-TnC fluorescence, EC70 calcium. Troponin I, cardiac muscle (Homo sapiens) + Troponin T, cardiac muscle (Homo sapiens) + …. IANBD-labeled cardiac RTF, Ca2+ fluorescence. inhibition, % at 7.15 µM. 0.12% of 340,000 active. AID 493244, 2011;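 active means inhibition above the mean inhibition of all tested compounds plus 3 SD, cut at about 17% in these data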;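 further: assay run at fixed EC70 calcium of 1.6 mM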
E coli Lon inh = inhibitors of E. coli Lon protease, primary screen, biochemical, fluorescence polarization | P0A9M0 | purified E. coli Lon protease | inhibition, % at 7.94 µM | 0.42% of 360,000 active; in the data active means inhibition above about 13%, passing the limit was not always enough;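 further: 0% = enzyme with probe and DMSO and 100% = no enzyme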
GLD-1 TGE inh = GLD-1/TGE RNA complex disruptors, primary screen, biochemical, fluorescence polarization; Female germline-specific tumor suppressor gld-1 (Caenorhabditis elegans), Q17339; 0.44% of 320,000 active; purified GLD-1 + fluorescein TGE RNA; inhibition, % at 5.96 µM;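 active means percent inhibition above a per-plate cutoff, the plate mean of test compounds plus 3 SD, cut at about 30% in these data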;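 further: 0% = DMSO wells with GLD-1 and probe and 100% = wells lacking GLD-1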
Target sequence (Q17339 whole entry, looked up): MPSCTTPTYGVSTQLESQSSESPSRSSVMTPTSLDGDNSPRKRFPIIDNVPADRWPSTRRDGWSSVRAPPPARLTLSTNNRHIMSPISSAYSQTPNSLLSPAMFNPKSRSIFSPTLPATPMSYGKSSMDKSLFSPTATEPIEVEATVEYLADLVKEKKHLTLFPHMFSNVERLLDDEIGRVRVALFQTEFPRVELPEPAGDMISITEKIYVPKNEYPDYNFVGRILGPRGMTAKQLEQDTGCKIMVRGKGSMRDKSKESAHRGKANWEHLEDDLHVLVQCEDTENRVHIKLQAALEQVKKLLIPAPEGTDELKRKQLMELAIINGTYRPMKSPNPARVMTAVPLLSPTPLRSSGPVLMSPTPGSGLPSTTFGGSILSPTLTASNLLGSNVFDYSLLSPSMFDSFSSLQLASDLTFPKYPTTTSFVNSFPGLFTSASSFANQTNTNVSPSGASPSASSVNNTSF
Bcl-xL primary = inhibitors of human Bcl-xL, primary screen, biochemical, fluorescence polarization, HTS | Bcl-2-like protein 1 (Homo sapiens), Q07817 | GST-Bcl-xL / FITC-Bim BH3 peptide fluorescence polarization | inhibition, % at 10.9 µM | 0.7% of 320,000 active | AID 2129, 2009;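 active means inhibition above the mean of all tested compounds plus 3 SD, cutoff set per campaign, cut at about 30% in these data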;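 further: 0% = DMSO wells and 100% = unlabeled Bim-BH3 peptide competitor; inhibitors lower millipolarization by displacing the labeled peptide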
cardiac RTF act = cardiac RTF calcium sensitivity activators, primary screen, biochemical, IANBD-TnC fluorescence, EC20 calcium; Troponin I, cardiac muscle (Homo sapiens) + Troponin T, cardiac muscle (Homo sapiens) + …; IANBD-labeled TnC RTF fluorescence at EC20 calcium; 0% EC20 calcium, 100% full calcium; activation, % at 7.2 µM; 0.24% of 340,000 active; AID 493008, 2010;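 active means activation above the mean over all tested compounds plus 3 SD, cut at about 30% in these data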;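 further: rise in fluorescence read as greater calcium sensitivity of cardiac thin filaments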
RTF inh confirm = cardiac RTF calcium sensitivity inhibitors, confirmation, biochemical, fluorescence readout; shares compounds with Cardiac RTF inh; reconstituted cardiac thin filaments; inhibition, % at 7.15 µM; 8% of 360 active; AID 504635, 2011; in the data active means inhibition above about 18%
The depositor's hits bear a star; x = no result shown; ! = not active in a repeat. In the library only some 1.2% were active in any assay of this set; here they are far more common.

SMILES | Cardiac RTF inh | E coli Lon inh | GLD-1 TGE inh | Bcl-xL primary | cardiac RTF act | RTF inh confirm
Cc1ccc(NC(=O)CN2C(=O)N/C(=C/c3cccn3-c3ccc(C(=O)O)cc3)C2=O)cc1 | 64* | -14 | 5 | 27 | -30 | 42*
CC(=O)Oc1ccc(C)cc1-n1nc2ccccc2n1 | 20* | -6 | 5 | 3 | 0 | -7
CC1(OC(=O)c2cccs2)C(=O)C=C2C=C(c3ccsc3)OC=C2C1=O (stereo not given) | x | x | 17 | 13 | x | x
O=C(NCC(c1cccs1)N1CCOCC1)c1ccc([N+](=O)[O-])cc1 (stereo not given) | 17* | 1 | 2 | 5 | -5 | -3
CC1CN(S(=O)(=O)c2cc(C(=O)N3CCCCC3C)ccc2Cl)CC(C)O1 (stereo not given) | -6 | 2 | 0 | x | -4 | x
c1ccc(-c2nnc(-c3ccco3)o2)cc1 | 1 | -2 | 3 | 5 | -5 | x
CSc1ccc(/C=N/Nc2cccc(C(=O)O)c2)cc1 | 26* | 9 | x | x | -14 | 5
C=CCC[C@@H](Cc1ccc(F)cc1)C(=O)OC[C@@H](NC(=O)[C@@H](CC=C)CC(=O)N[C@@H](CO)Cc1ccccc1)C(C)(C)C | 18* | 13 | 7 | x | -3 | 0
Cc1ccc(S(=O)(=O)Oc2ccc(/C=C(/NC(=O)c3ccccc3)C(=O)O)cc2)cc1 | -1 | -5 | -3 | 5 | 4 | x
O=C(CCc1nc2ccccc2c(=O)[nH]1)Nc1nnc(SCc2ccccc2F)s1 | -7 | -18 | 2 | 10 | 4 | x
CCOC(=O)c1sc2nc(CC(=O)OC)nc(NCc3ccc(F)cc3)c2c1C | -2 | 3 | 4 | 1 | 2 | x
CCC(C)C(NC(=O)C1CCC(C)CC1)C(=O)NC(CCSC)C(=O)OC (stereo not given) | 18* | -4 | -1 | -5 | 1 | -6
COc1ccc(OC)c(-c2cc(C(=O)N/N=C/c3ccc(F)cc3)c3ccccc3n2)c1 | x | -5 | -2 | 9 | x | x
CCN(CC)c1ccc(C(=C2C=CC(=[N+](CC)CC)C=C2)c2ccc(N(CC)CC)cc2)cc1 | 23* | -2 | x | x | -25 | 10
CCSc1nc(O)c(CC)c(=O)n1C(C)CC (stereo not given) | -2 | 4 | -4 | -3 | 10 | x
CSc1nc(-c2ccccc2)cc(C)c1C#N | 18* | 4 | -5 | -6 | 9 | -10
COc1ccc(NC(=O)N(C)C[C@@H]2Oc3ncc(Br)cc3C(=O)N([C@@H](C)CO)C[C@@H]2C)cc1 | x | 1 | x | x | x | x
NNC(=O)c1ccc2nc(-c3ccc(Br)cc3)cn2c1 | 22* | 5 | 0 | 1 | -1 | -2
O=C(Nc1cc(S(=O)(=O)N2CCOCC2)ccc1N1CCCC1)C1CC1 | 19* | -2 | 2 | 1 | -4 | -3
COc1ccc2c(c1)CC/C(=C/c1ccco1)C2=O | -8 | -21 | -14 | 14 | -2 | x
O=C(c1ccco1)N1CCN(C(=O)c2cc(-c3ccccc3)nc3ccccc23)CC1 | -22 | 2 | 1 | -2 | 10 | x
Cc1ccc(S(=O)(=O)NC(=O)Nc2cccc(S(=O)(=O)N(C)C)c2)cc1 | -4 | 2 | 2 | x | -1 | x
Cn1c(SCC(=O)N2c3ccccc3Sc3ccccc32)nc2ccccc21 | 19* | 7 | -2 | -5 | 6 | -5
COc1cc2c(ccc3cc(OC)c(OC)c(O)c32)cc1O | 26* | -3 | 4 | 21 | -27 | 10
CCCOc1ccccc1C1NC(=O)NC(C)=C1C(=O)OCCOC (stereo not given) | 19* | 5 | 0 | 7 | 7 | -1
SMILES | Cardiac RTF inh | E coli Lon inh | GLD-1 TGE inh | Bcl-xL primary | cardiac RTF act | RTF inh confirm
CC1c2cccn2CCN1S(=O)(=O)c1ccc(F)cc1 (stereo not given) | -11 | -1 | 1 | 8 | 8 | x
CCOC(=O)C(=O)/C(=C\N(C)C)c1onc(-c2ccccc2Cl)c1C(=O)OC | 1 | -11 | 5 | 3 | 2 | x
c1ccc2nc(N3CCOCC3)c(N3CCOCC3)nc2c1 | 1 | -3 | -4 | 6 | -3 | x
COC(=O)C(N)Cc1ccc(O)cc1 (stereo not given) | -2 | -1 | -1 | -1 | 7 | x
CCCOc1cccc(C2/C(=C(/O)c3ccccc3)C(=O)C(=O)N2CCN(C)C)c1 (stereo not given) | -32 | -6 | x | x | 3 | x
COc1cc(/C=C/C(=O)OCC(=O)NC(=O)NC23CC4CC(CC(C4)C2)C3)ccc1OCC#N | 18* | 9 | 4 | -4 | 5 | -2
N#Cc1ccc(N2CCc3ccccc3C2)c([N+](=O)[O-])c1 | 188* | -12 | -4 | 1 | -2 | -5
Cc1cc(NC(=O)CN2CCN(c3ncccn3)CC2)no1 | 21* | -8 | 2 | 3 | 1 | -2
O=C(N=C1SC2CS(=O)(=O)CC2N1c1ccc(Br)cc1F)C1CC1 (stereo not given) | 4 | -8 | 5 | 4 | 1 | x
O=[N+]([O-])c1nn(-c2ccc3c(c2)OCCO3)n(O)c1=NCCC1=CCCCC1 | 18* | 2 | 6 | 2 | -2 | 2
Cc1ccc2nc(NC(=O)COC(=O)CSc3nc(C)cc(C)n3)sc2c1 | 19* | -1 | 2 | 4 | -2 | -5
O=C(CSc1ccc(Cl)cc1)NC(=O)NC1CCCC1 | 3 | -9 | x | x | 1 | x
O=c1cc(CN2CCN(C/C=C/c3ccccc3)CC2)c2cc(O)c(-c3ccccc3)cc2o1 | -3 | -4 | 2 | 2 | -13 | x
CCc1cccc(NC(=O)C2CCCN(S(=O)(=O)c3cccs3)C2)c1 (stereo not given) | 24* | 6 | 0 | 1 | 4 | -2
O=[N+]([O-])c1ccc(O)c2ncccc12 | 4 | -1 | 8 | 1 | -4 | x
COc1cc(/C=N/NC(=O)c2cc(-c3ccco3)nc3ccccc23)cc(OC)c1O | -10 | -4 | 2 | 6 | 2 | x
CC(C)(C)C(=O)NC(n1cnc2c(N3CCOCC3)ncnc21)C(Cl)(Cl)Cl (stereo not given) | 19* | 4 | -3 | 6 | 1 | -9
O=C(CSc1nccc(=O)[nH]1)c1ccccc1Br | 2 | -8 | 0 | 7 | -7 | x
COc1ccc(OC)c(S(=O)(=O)NCC(c2ccco2)N2CCc3ccccc3C2)c1 (stereo not given) | 18* | -3 | 3 | 2 | -6 | -5
COc1ccccc1CNC(=O)CCN1C(=O)c2ccccc2C1=O | -11 | -8 | 4 | 2 | 4 | x
Cc1c(CCOC(=O)C23CC4CC(CC(C)(C4)C2)C3)sc[n+]1CC(=O)c1ccccc1 | 19* | -9 | 7 | 10 | 3 | -6
